Screening data as filed in PubChem.
AmpC inh no detg: qHTS Inhibitors of AmpC Beta-Lactamase (assay without detergent) | 0.52% of 330,000 active | AmpC nitrocefin hydrolysis, absorbance 480 nm, 0.0001% Triton | Potency, µM (highest dose often 57.1 µM), without a hit: at the top dose activity change, negative = inhibition, usual class: inhibitors;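 note: plate controls were no compound for no effect and no enzyme for full effect; nearly all actives have a fitted effect of over 20% in size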
Target sequence (P00811 whole entry, looked up): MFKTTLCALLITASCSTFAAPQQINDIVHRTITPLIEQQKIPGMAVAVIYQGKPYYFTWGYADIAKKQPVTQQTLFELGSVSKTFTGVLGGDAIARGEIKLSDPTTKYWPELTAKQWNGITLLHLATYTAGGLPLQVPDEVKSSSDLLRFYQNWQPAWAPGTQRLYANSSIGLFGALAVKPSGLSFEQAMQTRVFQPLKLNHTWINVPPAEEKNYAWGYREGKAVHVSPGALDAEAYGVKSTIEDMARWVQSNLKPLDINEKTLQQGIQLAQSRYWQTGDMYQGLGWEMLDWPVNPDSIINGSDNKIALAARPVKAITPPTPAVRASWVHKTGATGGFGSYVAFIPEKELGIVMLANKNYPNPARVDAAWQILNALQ
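AmpC (5.3 nM in the dispensed reagent) in 20 mM phosphate pH 7.0 with 0.01% (detergent screen) or 0.0001% Triton X-100 was preincubated with compounds for 15 min at room temperature. Nitrocefin was then added from an 800 uM solution, and hydrolysis was followed at 480 nm.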
Sm TGR inh: qHTS Assay for the Inhibitors of Schistosoma Mansoni Peroxiredoxins; Schistosoma mansoni thioredoxin glutathione reductase (TGR), Q962Y6; purified TGR, DTNB reduction, TNB absorbance 405 nm; Potency, µM (series often up to 114 µM), inactives show at the highest dose activity change, negative = inhibition, actives largely listed as inhibitors; 3% of 360,000 active; note: % is set by controls: 0 for no effect and ±100 for the full control effect; nearly all actives have a fitted effect of over 60% in size
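TGR 20 nM + NADPH 100 uM (dispensed conc.), cpd preinc 15 min RT; start with NADPH (500 uM addition) then DTNB (15 mM addition). Kinetic TNB absorbance, 405 nm filter. Four-parameter Hill fit across titration.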
Pf growth 48h: Primary qHTS for delayed death inhibitors of the malarial parasite plastid, 48 hour incubation | AID 504832, 2011 | 5.9% of 310,000 active | Potency, µM (top dose mostly 28.7 µM), without a hit: at the top dose activity change, negative = inhibition, actives largely listed as inhibitors | P. falciparum luciferase growth in erythrocytes, 48 h; note: % is set by controls: 0 for no effect and ±100 for the full control effect
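A one-generation exposure of luciferase-tagged malaria parasites in RPMI 1640/Albumax erythrocyte culture, 37 C and 5% CO2. Inhibition is inferred from decreased luminescence after adding detection reagent.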
SARS PLpro yeast: qHTS of Yeast-based Assay for SARS-CoV PLP. S. cerevisiae expressing SARS-CoV PLpro, growth rescue. Potency, µM (highest dose often 32.9 µM), without a hit: at the highest dose activity, positive = growth rescue, most hits filed as activators. 0.19% of 330,000 active. AID 485353, 2010; calls by dose curve; note: 0% is about no effect; nearly all actives have a fitted effect of over 55% in size
AmpC inh detg: qHTS Inhibitors of AmpC Beta-Lactamase (assay with detergent) | Potency, µM (top dose mostly 114 µM), inactives show top-dose activity change, negative = inhibition, most hits filed as inhibitors | 0.041% of 370,000 active | P00811 | AID 485294, 2010 | AmpC hydrolysis of nitrocefin, absorbance 480 nm, 0.01% Triton;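 note: 0% = no-compound wells and -100% = no-enzyme wells; nearly all actives have a fitted effect of over 25% in size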
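20 mM phosphate pH 7.0 + 0.01% (detergent screen) or 0.0001% Triton X-100; 5.3 nM AmpC reagent; cpd preinc 15 min RT; nitrocefin (800 uM stock) to start; A480 q20 s × 4 min; Activity was normalised to no-enzyme and no-compound control wells.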
Pf growth 96h: Primary qHTS for delayed death inhibitors of the malarial parasite plastid, 96 hour incubation; P. falciparum luciferase reporter growth, 96 h; Potency, µM (doses to about 28.7 µM), inactives show at the top dose activity change, negative = inhibition, hits mostly inhibitors; 6.9% of 320,000 active; AID 504834, 2011; note: % is set by controls: 0 for no effect and ±100 for the full control effect
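P. falciparum expressing integrated firefly luciferase grown in erythrocytes (2% hematocrit, 0.05% parasitemia final) with compounds for 96 hours at 37 C, 5% CO2. Growth inhibition read as loss of luminescence after adding luciferase detection reagent.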
The depositor's hits bear a star; u = inconclusive; x = not tested or not shown; [ ] = another dose, or the depositor's remark. Rows were chosen to be rich in hits. Some 12% of all compounds tested hit in one or more screens of this group. Unless noted, calls come from the whole dose curve; as a rule, active = well fitted curve in the direction sought with a large enough effect; inconclusive = small, poorly fitted or top-dose-only effect, or another doubt; inactive = no such curve, though single readings can be large; an effect the other way counts as inactive or inconclusive. Potency is the fitted concentration of half-maximal effect.

SMILES	AmpC inh no detg	Sm TGR inh	Pf growth 48h	SARS PLpro yeast	AmpC inh detg	Pf growth 96h
CCCCn1c(N)c(N(CCOC)C(=O)CN2C(=O)C3CCCCC3C2=O)c(=O)[nH]c1=O (centres undefined)	-5%	-1%	u	6%	-2%	u
Cc1cc(C)c(C)c(S(=O)(=O)N2CCN(c3ccccn3)CC2)c1C	-1%	1%	-3%	-20%	u	-2%
CCN(CCCNC(=O)CNC(=O)c1nn(-c2ccc(OC)cc2)c(=O)c2ccccc12)c1cccc(C)c1	61%	0%	u	1%	u	u
CS/C(=N\S(=O)(=O)c1ccccc1)c1ccccc1	-18%	3%	8%	13%	u	15%
CCOC(=O)N1CCN(C(=O)c2cn(CC(C)C)c(=O)c3c2c2ccccc2n3C)CC1	111%	8%	10µM*	13%	-8%	34%
Cc1ccc(CN2C(=O)CSc3ccc(C(=O)NCCN4CCOCC4)cc32)cc1	62%	3%	-19%	-1%	-6%	-14%
Cc1ccccc1[C@@H](NC(=O)OC(C)(C)C)C(=O)OC(C)(C)C	23%	-1%	4%	1%	-5%	u
Cc1cccc(N2CCN(C(=S)Nc3ccc4nc(N5CCN(C)CC5)cc(C)c4c3)CC2)c1C	-9%	-6%	12µM*	3%	-7%	u
CCN1C(=O)[C@H]2[C@@H](c3ccc(-c4ccc5c(c4)OCO5)cc3)N[C@@](Cc3ccccc3)(C(=O)OC)[C@H]2C1=O	-15%	x	x	-22%	x	x
CCC(NC(=O)c1ccccc1NC(=O)c1ccccc1)C(=O)OC (centres undefined)	-18%	26%	2.1µM*	-5%	-3%	29%
CCOC(=O)c1cnc(/N=C/N(C)C)s1	0%	9%	102%	-1%	-6%	58%
[N-]=[N+]=NC1CC(CO)OC1n1ccc(=O)[nH]c1=O (centres undefined)	-16%	-1%	15%	5%	8%	-30%
O=S(=O)(c1ccc(-c2ccon2)s1)N1CCCC1	-19%	-2%	-7%	-1%	1%	19%
O=C1C2CC=C(Cl)CC2C(=O)N1CC1Cc2ccccc2CO1 (centres undefined)	-31%	45µM*	x	-1%	-8%	u
COc1cc(OC)c(OC)cc1CNc1sc2c(c1C(=O)Nc1ccccc1OC)CCC2	x	-23%	x	x	2%	x
Cc1n(CC(=O)c2ccc(F)cc2)c2ccccc2[n+]1C	-13%	-8%	3.7µM*	-1%	-3%	u
COc1ccc([N+](=O)[O-])cc1NC(=O)C(C)N1CCCC1 (centres undefined)	-5%	-8%	33%	3%	-1%	36%
O=C(CSc1ncc2c(n1)-c1ccccc1N(Cc1ccc(Cl)cc1)S2(=O)=O)c1ccc(Cl)cc1	x	-3%	x	x	-8%	x
Cc1ccc(NC(=O)c2cccc(S(=O)(=O)N(C)c3ccccc3)c2)cc1S(=O)(=O)N1CCOCC1	2%	1%	u	-4%	-5%	12µM*
COc1ccc(C)cc1Nc1nc(C)nc2sc(C)cc12	4%	6%	0%[0.00184 µM]	-2%	-6%	-15%
CN(Cc1nccn1C)C(=O)CC1C(=O)NCCN1Cc1cccc(Oc2ccccc2)c1 (centres undefined)	93%	-29%	-3%	0%	5%	6%
COc1cccc(CN2C(=O)C(C)N(C(=O)c3ccccc3)c3ccccc32)c1 (centres undefined)	7%	10%	u	0%	u	10µM*
O=C(COC(=O)CC1Sc2ccccc2NC1=O)NCc1ccccc1 (centres undefined)	-11%	0%	13µM*	7%	2%	u
CCSc1ncc(Cl)c(C(=O)Nc2ccc(S(=O)(=O)N3CCC(C)CC3)cc2)n1	x	3%	x	x	14%	x
Cc1c2oc3c(C)ccc(C(=O)N[C@@H]4C(=O)N[C@H](C(C)C)C(=O)N5CCC[C@H]5C(=O)N(C)CC(=O)N(C)[C@@H](C(C)C)C(=O)O[C@@H]4C)c3nc-2c(C(=O)N[C@@H]2C(=O)N[C@H](C(C)C)C(=O)N3CCC[C@H]3C(=O)N(C)CC(=O)N(C)[C@@H](C(C)C)C(=O)O[C@@H]2C)c(N)c1=O	x	x	0.0048µM*	x	x	0.0024µM*
SMILES	AmpC inh no detg	Sm TGR inh	Pf growth 48h	SARS PLpro yeast	AmpC inh detg	Pf growth 96h
Cc1ccccc1C1c2[nH]c3ccccc3c2C[C@H]2C(=O)N(c3ccccc3C(=O)NCCCN3CCOCC3)C(=O)N12 (some centres undefined)	332%	-3%	u	u	-5%	12µM*
COc1ccccc1C1N(c2cc(Cl)ccc2OC)C(=O)C2CCCN21 (centres undefined)	7%	-13%	x	-3%	-14%	-7%
COc1ccc(CC(=O)Oc2cc(C)ccc2C)cc1	20%	-4%	0%	1%	-8%	24%
COc1ccc(S(=O)(=O)N2CCc3ccccc32)cc1C(=O)Nc1ccc(C(N)=O)cc1	32%	1%	u	2%	-2%	7.4µM*
CCOC(=O)c1c(S(=O)(=O)N2CCC(C(=O)N3CCN(c4cc(C)ccc4C)CC3)CC2)c(C)n(C)c1C	x	-6%	x	x	-7%	x
Oc1ccccc1/C=N/NC(=S)NC1CC2CC1C1C=CCC21 (centres undefined)	-60%	6%	3.3µM*	0%	-4%	1.9µM*
CCOC(=O)N1CCN(C(=O)c2cn(CC)c3ccc(S(=O)(=O)N4CCOCC4)cc3c2=O)CC1	4%	10%	13%	29%	1%	4.7µM*
CCN(CC)C(=O)C(Sc1ccccc1)c1ccccc1 (centres undefined)	-11%	4%	-15%	3%	u	x
COc1ccc(NC(=O)/C(Cl)=C(/Cl)S(=O)Cc2ccccc2)cn1 (centres undefined)	-7%	0.32µM*	15µM*	-53%	-6%	x
CCN(CC)S(=O)(=O)c1cccc(-c2nnc(SCCCC(=O)c3ccccc3)o2)c1	2%	8%	u	0%	1%	u
COc1ccc(OC)c(NC(=O)c2nnn(Cc3ccccc3C)c2N)c1	-12%	2%	12µM*	6%	1%	u
Cc1cccc2cc(C(c3nnnn3CC3CCCO3)N3CCOCC3)c(=O)[nH]c12 (centres undefined)	-11%	-2%	-20%	-1%	u	-27%
Cn1cccc1/C=C1\SC(=Nc2ccccc2)NC1=O	-45%	-25%	67%	-1%	-3%	7.4µM*
CCCN(CCC)CCNC(=O)c1cc2c(-c3ccc(Cl)cc3)nn(C)c2s1	-16%	-2%	0.47µM*	-4%	-1%	11%
CC(=O)OCCCNc1cc(Sc2ccc(C)cc2)c2nonc2c1[N+](=O)[O-]	-19%	8.9µM*	u	-20%	3%	413%
CCC[C@@H]1C[C@@H](C(=O)N[C@@H]([C@H]2O[C@H](SC)[C@H](O)[C@@H](O)[C@H]2O)[C@@H](C)O)N(C)C1	x	x	2.7µM*	x	x	0.17µM*
COc1ccccc1CNC(=O)CCS(=O)(=O)c1ccc2c(c1)oc(=O)n2C	x	-3%	x	x	1%	x
